Sm TGR block – S. mansoni TGR enzyme inhibition; Q962Y6; AID 485364; hit rate 3% among 360,000; purified TGR, DTNB reduction, TNB absorbance 405 nm; Potency, µM (highest dose often 114 µM), without a hit: at the highest dose activity change, negative = inhibition, hits mostly inhibitors; further: nearly all actives have a fitted effect of over 60% in size
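TGR 20 nM + NADPH 100 uM (dispensed conc.), cpd preinc 15 min RT; start with NADPH (500 uM addition) then DTNB (15 mM addition). Kinetic TNB absorbance, 405 nm filter. Four-parameter Hill fit across titration.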
AmpC no deterg – AmpC beta-lactamase inhibition without detergent | P00811 | AmpC nitrocefin hydrolysis, absorbance 480 nm, 0.0001% Triton | Potency, µM (titrated, usually from 57.1 µM), for inactives: top-dose activity change, negative = inhibition, most hits filed as inhibitors | hit rate 0.52% among 330,000 | AID 485341;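 further: plate controls were no compound for no effect and no enzyme for full effect; nearly all actives have a fitted effect of over 20% in size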
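AmpC (5.3 nM in the dispensed reagent) in 20 mM phosphate pH 7.0 with 0.01% (detergent screen) or 0.0001% Triton X-100 was preincubated with compounds for 15 min at room temperature. Nitrocefin was then added from an 800 uM solution, and hydrolysis was followed at 480 nm.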
AmpC inh detg – AmpC beta-lactamase inhibition with detergent present; P00811; AmpC hydrolysis of nitrocefin, absorbance 480 nm, 0.01% Triton; Potency, µM (highest dose often 114 µM), for the others: top-dose activity change, negative = inhibition, most hits filed as inhibitors; hit rate 0.041% among 370,000;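 further: 0% = no-compound wells and -100% = no-enzyme wells; nearly all actives have a fitted effect of over 25% in size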
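20 mM phosphate pH 7.0 + 0.01% (detergent screen) or 0.0001% Triton X-100; 5.3 nM AmpC reagent; cpd preinc 15 min RT; nitrocefin (800 uM stock) to start; A480 q20 s × 4 min; Activity was normalised to no-enzyme and no-compound control wells.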
RE007 growth inh – less growth of the S. pombe RE007 Vpr strain; S. pombe RE007 Vpr strain, BacTiter-Glo ATP luminescence, 24 h; Potency, µM (top dose mostly 92.2 µM), without a hit: at the highest dose activity change, negative = less growth, usual class: inhibitors; hit rate 0.21% among 360,000; AID 651644; active means well fitted falling curve with a large enough effect; inconclusive means small, poorly fitted or top-dose-only effect; inactive means no such curve, though single readings can be large or run the other way; further: nearly all actives have a fitted effect of over 50% in size
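Fission yeast strain RE007, carrying one chromosomally integrated HIV-1 vpr copy, was seeded at OD 0.01 in PMG+AL medium with 23 nL pinned compound. After 24 h at 30 °C and 99% humidity, viability was read by BacTiter-Glo luminescence.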
Giardia FBPA inh – Giardia lamblia aldolase inhibition | purified Giardia FBPA | Potency, µM (doses to about 59.6 µM), inactives show top-dose activity, negative = inhibition, usual class: inhibitors | hit rate 0.71% among 290,000; further: nearly all actives have a fitted effect of over 55% in size
Target sequence (A8B2U2 whole entry, looked up): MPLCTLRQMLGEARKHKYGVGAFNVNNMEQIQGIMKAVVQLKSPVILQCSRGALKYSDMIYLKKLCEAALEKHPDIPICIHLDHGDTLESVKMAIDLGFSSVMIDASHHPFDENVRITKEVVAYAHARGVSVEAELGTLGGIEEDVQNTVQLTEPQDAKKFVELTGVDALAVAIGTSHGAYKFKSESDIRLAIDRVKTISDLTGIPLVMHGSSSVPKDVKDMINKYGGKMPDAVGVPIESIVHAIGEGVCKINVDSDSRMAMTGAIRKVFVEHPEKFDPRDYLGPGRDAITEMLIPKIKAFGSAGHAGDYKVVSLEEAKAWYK
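40 nM FBPA preincubated 10 min at RT with compound (up to 57.5 uM final), then substrate plus GAPDH/TPI/NAD/arsenate coupling and diaphorase/resazurin added. Fluorescence read after 20 min at RT, 525/598 nm.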
* hit, by the source's call; ? = inconclusive; nt = no result given; [ ] = dose if it differs, or a comment. Hits are enriched below; roughly 3.4% of the tested compounds scored in any of these assays. Unless noted, the call rests on the fitted dose curve; in most records, active means well fitted curve in the direction sought with a large enough effect; inconclusive means small, poorly fitted or top-dose-only effect, or another doubt; inactive means no such curve, though single readings can be large; an effect the other way counts as inactive or inconclusive. Unless noted, on the % scale 0 is the no-effect control and ±100 the full control effect; potency means the concentration at half of the fitted maximal effect.

SMILES	Sm TGR block	AmpC no deterg	AmpC inh detg	RE007 growth inh	Giardia FBPA inh
Cc1cccc(NC(=S)NC2CC3CCCC(C2)N3Cc2cccs2)c1C (centres undefined)	-21.7%	-7.3%	?	5.9%	-1.1%
Cc1ccccc1NC(=O)C1c2cccc[n+]2CC(=O)N1c1c(C)cccc1C (centres undefined)	44.7µM*	7.3%	?	-7.3%	-14.7%
CCOC(=O)N1CCN(C2CC(=O)N(c3ccc(F)cc3)C2=O)CC1 (centres undefined)	-22.1%	-8.0%	-6.5%	-20.5%	8.9%
N#CC(C#N)=C1C(=O)N(CCN2CCCCC2)c2ccccc21	-14.7%	53.2%	-6.2%	-17.6%	?
COc1ccc(/C(O)=C2/C(=O)C(=O)N(CCN(C)C)C2c2ccccn2)cc1OC (centres undefined)	12.6µM*	-2.3%	2.3%	34.8%	?
COc1cccc(CN2CCNC(=O)C2CC(=O)N(C)C2CCCCC2)c1 (centres undefined)	44.7µM*	80.9%	-3.2%	-11.7%	-21.8%
O=C1CC(N2CC=C(c3ccc(F)cc3)CC2)C(=O)N1c1ccc(F)cc1 (centres undefined)	14.1µM*	11.7%	-4.9%	?	nt
Cc1cccc(-n2ncc3c(Nc4ccc(C)c(Cl)c4)ncnc32)c1	-7.8%	nt	12.0%	nt	nt
CCN1C(=O)[C@H]2[C@@H](c3ccc(-c4ccc(F)cc4)cc3)N[C@@](CC(C)C)(C(=O)OC)[C@H]2C1=O	-13.3%	93.7%	-3.9%	-14.2%	nt
O=P(c1ccccc1)(c1nc2ccccc2s1)N1CCOCC1 (centres undefined)	50.1µM*	-6.6%	-2.1%	6.9%	3.0%
Cc1ccc(/C=N/NS(=O)(=O)c2ccccc2)o1	-12.8%	-6.6%	?	2.2%	-0.5%
O=C(O)CCc1nc(-c2ccccc2)c(-c2ccccc2)o1	3.0%	-20.9%	-6.1%	nt	14.6%
Cc1ccc2ccc(C(Nc3ccccc3)c3ccccc3)c(O)c2n1 (centres undefined)	nt	nt	nt	-9.7%	nt
CCOC(=O)c1c(NC(=O)CSc2nnc(C)s2)sc2c1CCN(C)C2	31.6µM*	3.8%	-10.5%	-23.9%	?
CN(C)c1cccc2c(C=C(C#N)C#N)ccc(N(C)C)c12	25.1µM*	-7.0%	-12.7%	-5.9%	-13.9%
CC(C)c1nc(CNC(=O)CC2C(=O)NCCN2Cc2ccc(F)cc2Cl)cs1 (centres undefined)	?	115.3%	-10.1%	7.7%	nt
CC(=O)c1ccc2noc(-c3cccc(C)c3)c2c1	17.8µM*	-4.1%	?	-12.2%	6.5%
O=C(Cc1ccccc1)NC1CCN(S(=O)(=O)c2ccc(C(=O)O)cc2)CC1	4.9%	2.2%	-3.5%	-1.8%	-10.4%
COCCN(C(=O)CCC(=O)Nc1cc(C)on1)C(C(=O)NC1CCCC1)c1ccccc1C (centres undefined)	4.3%	30.1%	4.9%	13.7%	1.3%
COc1ccc(C(=O)CCN2CCN(c3ccccc3OC)CC2)cc1	0.562µM*	9.0%	?	?	?
CCOC(=O)c1cc(CC)sc1/N=C/C1C(=O)NC(=S)NC1=O	?	-28.5%	1.0%	-1.9%	17.7µM*
Cc1ccc(CN(C(=O)c2ccccc2[N+](=O)[O-])C2CCS(=O)(=O)C2)o1 (centres undefined)	31.6µM*	-0.6%	3.6%	2.5%	nt
FCCCOc1ccc(-c2nccc(-c3ccc(Cl)cc3)n2)cc1	3.3%	0.112µM*	4.8%	16.5%	-0.8%
Cc1ccc(N2C(=O)C(CC(=O)Nc3cccc(F)c3)N(C3CC3)C2=O)cc1 (centres undefined)	50.1µM*	-10.9%	2.4%	6.1%	5.0%
CCOC(=O)C(NC(=O)c1ccc(Cl)cc1Cl)(Nc1ccc(C)cc1)C(F)(F)F (centres undefined)	-9.5%	-10.6%	-5.2%	-10.6%	0.8%
CCOC(=O)c1c(-c2ccc(OC)cc2)csc1NC(=O)CCN1CCOCC1	-3.3%	0.5%[2.29 µM]	3.6%	-4.9%	?
CCOC(=O)c1c(C)[nH]c(O)c1C=Nc1ccccc1	-1.3%	-2.3%	1.9%	7.5%	-15.4%
CC1(C)CC(N2CCN(CCO)CC2)=CC(=S)N1	39.8µM*	-26.7%	-1.2%	15.0%	?
COc1ccc(N2CCN(C(=O)CCc3nnc4n(C)c(=O)c5sccc5n34)CC2)cc1	-5.8%	nt	-1.6%	nt	nt
